Among the data in PubChem BioAssay (NCI) are growth values, retold here.

Structures are written as SMILES. About 83,000 compounds went through this panel and 20% of them were active in at least one assay; those are over-represented in the sample as a whole.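 Results are percent growth after 48 hours of single-concentration exposure. 100 means growth as in untreated cells, lower positive values show inhibition; negative values down to -100 show cell death.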 Values without a mark were called inactive. Activity calls are given as the source filed them. The calls were made as follows: active = growth percent below 10; inactive = the rest.

What all share (test): NCI-60 one-dose screen, 48 h (100 = growth as untreated, 0 = no growth, -100 = all killed)
What all share (conditions): 10 µM unless noted

In assay [1] the test system is NCI-H23 lung.
Assay [2] concerns NCI-H226 lung.
The subject of assay [3] is NCI-H322M lung.
Assay [4] deals with HOP-62 NSCLC.
Assay [5] deals with NCI-H460 lung.
Assay [6] relates to HOP-92 NSCLC.
Assay [7] concerns NCI-H522 lung.
Assay [8] concerns A549/ATCC NSCLC.
Assay [9] has as its system 786-0 renal.
Assay [10] deals with COLO 205 colon.
Assay [11] deals with DU-145 prostate.
Assay [12] relates to K-562 leukemia.
The test system of assay [13] is MALME-3M melanoma.
Assay [14] concerns MDA-MB-231 breast.
Assay [15] has as its system RXF 393 renal.
Assay [16] has as its system SF-268 CNS.
Assay [17] has as its system SF-295 CNS.
In assay [18] the test system is SF-539 CNS.
The subject of assay [19] is M14 melanoma.

As to `O=C(Nc1cccc(Cl)c1)c1cc([N+](=O)[O-])ccc1O`, the growth in [1] is 25.8%; in assay [2] it was 68.2%; in assay [3] it was 43.9%; in assay [4], 44.2%; in assay [5], 54%; in [6] it was 8.95% (active). The growth in assay [7] was -2.45% (active); in [8], 66.9%; in [9] it was 63.8%; in assay [10] it was 76.7%; in [11] it was 73.2%; in assay [12] it was 27.7%. Also, the growth in assay [13] is 22%; in assay [14], 38%; in [15], 46.2%; in assay [16], 65%; in assay [17], 58.8%; in assay [18], 32.2%. Also, the growth in [19] is 54.9%.
Regarding `CN(C)C/C=C/C(=O)Nc1cc2c(Nc3cccc(Cl)c3F)ncnc2cc1OCCOC(F)F`, the growth in assay [1] is 60.9%; in assay [2] it was 40.3%; in [3] it was 7.68% (active); in [4] it was 39.3%; in [5] it was 67.4%; in assay [6] it was -29% (active). Further, the growth is -19.2% (active) in assay [7]; 25.2% in assay [8]; 18.5% in assay [9]; 56.7% in [10]; 31.3% in assay [11]; 18.1% in [12]. Moreover, the growth in assay [13] is 38.5%; in assay [14], 17.6%; in assay [15], 6.09% (active); in assay [16] it was 41.9%; in assay [17] it was 55.2%; in assay [18], 36.7%. In assay [19], the growth was 67.5%.
For the compound `O=S(=O)(NCCNc1cc(-c2cn(-c3ccccc3)nc2-c2ccccc2)ccn1)c1cccc2ccccc12`, the growth in assay [1] is 49.8%; in [2] it was 48%; in assay [3], 68.7%; in [4] it was 68.2%; in [5] it was 44.4%; in assay [6], 2.24% (active). The growth was 78.9% in [7]; 42.3% in assay [8]; 49.7% in assay [9]; 8.28% (active) in assay [10]; 68.9% in [11]; 20.7% in [12]. Also, the growth in [13] is 60.7%; in assay [14], 40%; in assay [15], 55.3%; in [16] it was 55%; in [17], 35.9%; in assay [18], 56.9%. Further, the growth in assay [19] was 42.9%.
As for `O=S(=O)(NCCCNc1cc(-c2cn(-c3ccccc3)nc2-c2cccc(O)c2)ccn1)c1ccc(Cl)cc1`, the growth is 33.1% in assay [1]; 24.8% in assay [2]; 25.2% in [3]; 29.1% in assay [4]; 10.9% in assay [5]; -6.58% (active) in assay [6]. Moreover, the growth in assay [7] was 20.2%; in assay [8] it was 18.8%; in [9], -11.8% (active); in assay [10], -68.5% (active); in assay [11] it was 39.9%; in assay [12] it was -8.45% (active). Moreover, the growth in assay [13] is -19.3% (active); in assay [14], -17.3% (active); in [15], 14.9%; in assay [16], 30.6%; in assay [17], -47.9% (active); in [18], 21.6%. The growth in [19] is 8.6% (active).
`Cc1cc(C)c2c(=O)[nH]c(SCC(=O)Nc3cccc(S(=O)(=O)N(C)C)c3)nc2n1`: the growth in [1] was 104%; in assay [2] it was 91.9%; in assay [3] it was 122%; in assay [4] it was 97.8%; in assay [5], 107%; in assay [6], 88.3%. The growth was 96.3% in assay [7]; 95% in [8]; 93.2% in assay [9]; 90.9% in [10]; 101% in assay [11]; 94.1% in assay [12]. The growth in assay [13] was 95.8%; in assay [14], 87.6%; in [15] it was 58.4%; in [16], 114%; in assay [17], 139%; in [18], 97.3%. The growth in [19] was 100%.
Regarding `O=C1CCCCN1CCCCC#Cc1ccccc1C#Cc1ccc([N+](=O)[O-])cc1`, the growth in [1] was 59%; in [2] it was 57.1%; in assay [3], 71%; in assay [4] it was 64.9%; in assay [5], 11.5%; in [6] it was 39.6%. The growth is 56.3% in [7]; 50.1% in assay [8]; 60.6% in [9]; 45.8% in assay [10]; 71.1% in assay [11]; 33.9% in assay [12]. The growth is 55.7% in [13]; 59.3% in assay [14]; 23.5% in assay [15]; 40.3% in assay [16]; 75.9% in assay [17]; 37.6% in assay [18]. In addition, the growth in [19] was 59.5%.
With `Cc1ccc2nc(-c3c(CCCO)noc3N)[nH]c(=O)c2c1`, the growth is 130% in assay [1]; 99.9% in assay [2]; 89.6% in assay [3]; 103% in [4]; 108% in assay [5]; 65.7% in [6]. Also, the growth was 103% in [7]; 101% in assay [8]; 98.6% in assay [9]; 121% in assay [10]; 117% in assay [11]; 68% in [12]. In addition, the growth is 96.6% in assay [13]; 105% in [14]; 153% in [15]; 111% in assay [16]; 99.6% in assay [17]; 97.3% in assay [18]. In addition, the growth in assay [19] was 107%.
Consider `Cc1ccc2c(c1)ncn2-c1ncnc2c1CC(C)c1ccccc1N2C` (stereo not given), for which the growth in assay [1] is 24%; in [2], 54.2%; in assay [3], 61.3%; in assay [4], 33.9%; in assay [5] it was 3.26% (active); in assay [6], 24%. Further, the growth in [7] was -22.8% (active); in [8], 23.5%; in [9] it was 24.9%; in assay [10], -33.4% (active); in [11], 11.8%; in assay [12] it was 7.17% (active). In addition, the growth in [13] is 49.3%; in assay [14], 26.9%; in [15], 72%; in assay [16], 19.9%; in assay [17] it was 13.3%; in [18], 4.79% (active). Moreover, the growth in assay [19] is 19.7%.
Turning to `CCOC(=O)CC/C(C)=N\Nc1ccc([N+](=O)[O-])cc1`, the growth in assay [1] was 99.5%; in assay [2], 67.9%; in [3], 77.3%; in assay [4] it was 63.2%; in [5], 27.1%; in assay [6], 89.8%. Further, the growth in assay [7] is 38.8%; in [8], 24.4%; in assay [9], 72.9%; in assay [10] it was 34.7%; in [11], 88.6%; in assay [12], 6.98% (active). Besides, the growth was 104% in assay [13]; 80.8% in assay [14]; 97.5% in assay [15]; 73.5% in [16]; 60% in assay [17]; 69.8% in [18]. In addition, the growth in assay [19] was 29.3%.
For the compound `CCCS(=O)(=O)c1nc(NC2CC2)cc(-c2ccc3c(ccn3C3CC(C)(C)NC(C)(C)C3)c2)n1`, the growth was 10% in assay [1]; -63% (active) in assay [2]; 32.5% in assay [3]; 7.4% (active) in assay [4]; -74.1% (active) in assay [5]; 87.6% in assay [6]. Besides, the growth was -64.1% (active) in [7]; -61.4% (active) in assay [8]; -87.3% (active) in assay [9]; -48.8% (active) in [10]; 8.45% (active) in [11]; -52.6% (active) in assay [12]. The growth in assay [13] is -56.3% (active); in assay [14], -78.8% (active); in assay [15] it was -87.3% (active); in assay [16] it was -48.7% (active); in assay [17], -48.9% (active); in assay [18] it was -88.1% (active). The growth in [19] is -78.2% (active).
For `CN1CCN(CCCOc2ccc3nc(Nc4ccc(C(F)(F)F)c(Cl)c4)ccc3c2)CC1`, the growth in [1] is 38.1%; in [2], 54.1%; in assay [3] it was -5.95% (active); in [4], -21.7% (active); in [5] it was -40% (active); in [6], 7.32% (active). The growth is -37.8% (active) in assay [7]; 3.9% (active) in assay [8]; -60.9% (active) in assay [9]; -77.9% (active) in [10]; 20.1% in assay [11]; -47.2% (active) in assay [12]. Also, the growth in assay [13] was -47.1% (active); in assay [14], -53.3% (active); in [15] it was 6.61% (active); in [16], 11.5%; in [17], -52.8% (active); in assay [18], -49% (active). In addition, the growth in [19] was -19.8% (active).
As to `Cc1oc2ncnc(Nc3ccccc3)c2c1C(=O)NCCO`, the growth was 92% in assay [1]; 106% in [2]; 108% in assay [3]; 99% in assay [4]; 98.6% in [5]; 88.6% in assay [6]. Besides, the growth is 96.6% in assay [7]; 98.1% in assay [8]; 98.7% in assay [9]; 100% in assay [10]; 105% in assay [11]; 29.4% in assay [12]. Also, the growth is 107% in assay [13]; 75% in assay [14]; 104% in assay [15]; 99.8% in assay [16]; 100% in [17]; 88.6% in [18]. In addition, in [19], the growth was 106%.
For `ClC1=C(Cl)C(Cl)=C(Cl)C1=Cc1ccc(Cl)cc1Cl`, the growth is -53.5% (active) in [1]; -33.9% (active) in [2]; 11.3% in assay [3]; 10.9% in assay [4]; -16.3% (active) in assay [5]; -81% (active) in assay [6]. In addition, the growth in assay [7] was -22.8% (active); in [8], -38.4% (active); in assay [9] it was -40.3% (active); in assay [10], -34.1% (active); in assay [11], -5.47% (active); in assay [12], 0.397% (active). In addition, the growth was -30.8% (active) in assay [13]; -10.8% (active) in assay [14]; -94.8% (active) in assay [15]; -43.4% (active) in [16]; -16.6% (active) in assay [17]; -30% (active) in assay [18]. Also, the growth in assay [19] is -30.1% (active).
With `Cc1cnc(NC(=O)C(Cc2ccccc2)NC(=O)c2ccccc2)s1` (stereo not given), the growth is 86% in assay [1]; 70.2% in assay [2]; 105% in assay [3]; 84.1% in assay [4]; 74.3% in [5]; 19.1% in assay [6]. The growth was 63.9% in [7]; 90.7% in assay [8]; 96.9% in assay [9]; 91.9% in [10]; 85.5% in assay [11]; 29.7% in assay [12]. Also, the growth is 54% in assay [13]; 77.9% in assay [14]; 50.2% in [15]; 96.9% in assay [16]; 65.9% in assay [17]; 87% in assay [18]. In addition, the growth in [19] is 52%.
In the case of `COc1cc(Br)c(OC)cc1Br`, the growth in [1] is 78%; in assay [2], 98.3%; in assay [3] it was 89.7%; in assay [4], 93.5%; in [5], 99.3%; in [6], 96.9%. In addition, the growth was 90.4% in assay [7]; 95.6% in [8]; 105% in assay [9]; 109% in [10]; 106% in assay [11]; 104% in [12]. Also, the growth in assay [13] was 75.4%; in assay [14], 85.6%; in assay [15], 116%; in assay [16] it was 98.6%; in assay [17], 94.7%; in [18] it was 93.6%. For the same compound, in [19], the growth was 91.5%.
